Coupling enz = coupling enzyme interference in Giardia aldolase counter-screen | coupling enzyme system counterscreen, AmpLite Red fluorescence | activity change, negative = inhibition, % at 58.2 µM, hits read low | hit rate 0.67% among 290,000; in the data active means activity change below about -30%
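Counterscreen lacking aldolase: glyceraldehyde-3-phosphate coupling-enzyme reagent preincubated 10 min at RT with compound (at 57.5 uM final), then substrate/coupling system with AmpLite Red added; fluorescence read at 525/598 nm after 20 min RT.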
TrxR1 inh = inhibitors of rat thioredoxin reductase 1. O89049. hit rate 1% among 390,000. recombinant rTrxR1, NADPH fluorescence consumption, selenite substrate. AID 588453. Potency, µM (series often up to 114 µM), actives largely listed as inhibitors; further: nearly all actives have a fitted effect of over 65% in size
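Rat TrxR1 (90 nM in the dispensed reagent) was pre-reduced with 400 uM NADPH for 5 min at room temperature, then incubated with compound for 15 min. After 400 uM selenite was added, NADPH fluorescence (Ex 340/Em 450 nm) was followed for 8 min.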
TrxR1 substrate = substrates of rat thioredoxin reductase 1 | AID 588456 | Potency, µM (titrated, usually from 114 µM) | purified TrxR1 substrate turnover, NADPH consumption readout | hit rate 0.01% among 390,000; further: nearly all actives have a fitted effect of over 50% in size
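Rat TrxR1, dispensed at 90 nM, was prereduced with 400 uM NADPH (final) for 5 min at ~22 deg C, then incubated with compound 15 min before 400 uM selenite. A first-read NADPH fluorescence drop versus no-compound background flagged substrates.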
mIDH1 inhibitor = blocks human mutant IDH1 R132H enzyme | AID 602179 | Potency, µM (top dose mostly 76.6 µM), actives largely listed as inhibitors | IDH1-R132H enzyme, NADPH consumption, diaphorase/resazurin fluorescence | O75874 | hit rate 0.093% among 390,000; further: nearly all actives have a fitted effect of over 65% in size
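IDH1-R132H (0.5 ug/mL) preincubated 30 min with compound, then NADPH (0.016 mM) and alpha-KG (2 mM) added; 80 min at RT, pH 7.5. Remaining NADPH coupled via diaphorase/resazurin to fluorescence (540/590 nm); concentration-response curves normalized to no-enzyme control.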
Eya2 phos inh = inhibitors of human Eya2 phosphatase activity; O00167; recombinant Eya2, OMFP fluorescence dephosphorylation (OMFP is methylfluorescein phosphate); Potency, µM (highest dose often 76.9 µM), most hits filed as inhibitors; hit rate 0.006% among 330,000; AID 488837
Target sequence (O00167 whole entry, looked up): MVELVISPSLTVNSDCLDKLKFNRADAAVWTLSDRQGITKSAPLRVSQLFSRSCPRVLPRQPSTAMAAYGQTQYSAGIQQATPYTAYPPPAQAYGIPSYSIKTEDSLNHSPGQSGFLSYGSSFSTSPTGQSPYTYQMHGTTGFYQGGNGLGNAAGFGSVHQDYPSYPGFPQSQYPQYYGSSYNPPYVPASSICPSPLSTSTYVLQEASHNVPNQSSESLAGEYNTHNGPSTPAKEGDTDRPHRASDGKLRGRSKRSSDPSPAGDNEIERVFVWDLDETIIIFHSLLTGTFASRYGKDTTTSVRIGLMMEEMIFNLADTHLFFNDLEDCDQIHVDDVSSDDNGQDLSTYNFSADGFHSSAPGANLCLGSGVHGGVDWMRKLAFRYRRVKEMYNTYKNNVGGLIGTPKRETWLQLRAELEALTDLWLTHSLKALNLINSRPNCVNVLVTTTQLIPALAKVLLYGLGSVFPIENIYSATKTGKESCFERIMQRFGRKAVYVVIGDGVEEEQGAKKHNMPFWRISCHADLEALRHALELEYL
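Eya2 (0.2 uM) preincubated 10 min at ambient with compound, then OMFP substrate added at 50 uM; 10 min reaction in 50 mM HEPES pH 7.5, 50 mM NaCl, 5 uM MgCl2, 0.05% BSA, 1 mM DTT. Fluorescence read at Ex 485/Em 525 nm.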
Numbers stand for hits; – = inactive; ? = inconclusive; · = no result shown; [ ] = remark or other dose. Shown are actives, neighbours in structure and some others; about 1.5% of the full set was active somewhere. Unless noted, the call rests on the fitted dose curve; in most records, active means well fitted curve in the direction sought with a large enough effect; inconclusive means small, poorly fitted or top-dose-only effect, or another doubt; inactive means no such curve, though single readings can be large; an effect the other way counts as inactive or inconclusive.

SMILES | Coupling enz | TrxR1 inh | TrxR1 substrate | mIDH1 inhibitor | Eya2 phos inh
O=C1OC(Nc2nc(-c3ccc(F)cc3)cs2)c2ccccc21 (centres undefined) | – | 56µM | – | – | –
O=C1CSC(c2cn(-c3ccccc3)nc2-c2cc3ccccc3o2)N1Cc1ccccc1 (centres undefined) | – | – | – | – | –
Cc1cc(N2CCCC2)nc2ccc(NC(=S)NC(C)C)cc12 | – | 7.9µM | – | – | –
Cn1nnc2c(N3CCN(Cc4ccccc4)CC3)ncnc21 | · | ? | – | · | ·
Cn1c(NNC(=O)c2ccccc2F)cc(=O)n(C)c1=O | -30 | – | – | – | –
Cc1[nH][nH]c(=O)c1C(c1ccc(-c2ccc(C(=O)O)cc2)o1)c1c(C)[nH][nH]c1=O | -62.7 | – | – | – | –
COCCOC(=O)N1CCN(/[N+]([O-])=N/Oc2ccc([N+](=O)[O-])cc2[N+](=O)[O-])CC1 | · | 8.9µM | –[0.457 µM] | · | ·
O=C1c2ccccc2C(=O)C12OC2c1cccc2ccccc12 (centres undefined) | -58.0 | – | – | – | –
COc1ccc(OC)c(C2=Nn3c(nnc3-c3cccc(OC)c3OC)SC2)c1 | – | · | · | · | ·
O=[N+]([O-])c1ccc(/C=C2\C=C(C(O)c3ccc([N+](=O)[O-])cc3)c3ccccc32)cc1 (centres undefined) | · | – | – | · | ·
CN(Cc1ccccc1)C(=O)COC(=O)/C=C/c1ccco1 | – | – | – | – | –
Cc1nnc(N/N=C/c2ccccc2O)n1N | -31 | – | – | – | –
CSCC[C@H](NC(=O)[C@H](CC(C)C)NC(=O)CNC(=O)[C@H](Cc1ccc(O)cc1)NC(=O)[C@H](Cc1ccccc1)NC(=O)[C@H](CCC(N)=O)NC(=O)[C@H](CCC(N)=O)NC(=O)[C@@H]1CCCN1C(=O)[C@H](CCCCN)NC(=O)[C@@H]1CCCN1C(=O)[C@@H](N)CCCN=C(N)N)C(N)=O | – | · | · | · | ·
CCN(CCC#N)c1ccc(/C=C/c2ccnc3ccccc23)cc1 | · | – | – | · | ·
CCn1c(SCC(=O)N/N=C/C=C/c2ccco2)nnc1-c1ccccc1 | – | 35µM | – | – | –
Cc1ccccc1CN1[C@H]2CCCC[C@@H]2OCCS1(=O)=O | · | – | – | · | ·
O=C1ON=C(c2ccccc2)/C1=C/c1ccc(O)c(O)c1 | – | ? | –[2.29 µM] | – | –
CC(C)(C)N=C1C([N+](=O)[O-])=CC=C2C1=NC1(CCCCC1)N2O | -46 | – | – | – | –
Cc1ccc2c(c1C)NC(C(=O)O)C1CC=CC21 (centres undefined) | – | 2.5µM | – | – | –
Cn1c(N)c(C(=O)COC(=O)c2cc(-c3ccco3)nc3ccccc23)c(=O)n(Cc2ccccc2)c1=O | – | · | · | · | –
O=C(/C=C/c1ccco1)Nc1cc(Cl)ccc1C(=O)O | – | 12.6µM | – | – | –
CC(=O)Nc1ccc(NC(=O)C2CCC(N3C(=O)C4C5C=CC(C6CC56)C4C3=O)CC2)cc1 (centres undefined) | – | 25µM | – | – | –
COc1ccc(S(=O)(=O)NCCCC(=O)Nc2ccc(Sc3ccc(N)cc3)cc2)cc1 | – | · | · | · | ·
COc1cc(OC)c(C2C(C(=O)O)c3ccccc3C(=O)N2C)cc1OC (centres undefined) | -39.9 | – | – | – | –
Cn1ncc2cc(NC(=S)NC(=O)c3ccccc3)ccc21 | – | 25µM | – | – | –
SMILES | Coupling enz | TrxR1 inh | TrxR1 substrate | mIDH1 inhibitor | Eya2 phos inh
FC(F)(F)c1ccc(C2Nc3cccc4cccc(c34)N2)cc1 | – | 28µM | – | – | –
O=C(Nc1ccc(Cl)cc1Cl)[C@@H]1CC=C[C@@H]2CCN(C3CCCCC3)C(=O)[C@@H]21 | · | – | – | · | ·
CN(C)S(=O)(=O)c1ccc(C(=O)Oc2cc(=O)[nH]c3ccccc23)cc1 | – | 14µM | – | – | –
Cc1[nH][nH]c(=O)c1C(c1ccc(N(C)C)c(Br)c1)c1c(C)[nH][nH]c1=O | – | – | – | – | –
CC(=O)Oc1ccccc1C(=O)Nc1ccccc1 | · | – | – | · | ·
COc1ccccc1C1C(C(=O)c2cc3ccccc3o2)=C(O)C(=O)N1CCN1CCOCC1 (centres undefined) | – | 22µM | – | – | –
CC(O)(c1ccc(Cl)cc1)c1ccc(Cl)cc1 | – | · | · | · | ·
CCOc1ccc(N2C(=O)/C(=C/c3ccco3)N(C)C2=S)cc1 | – | ? | – | – | –
COC(=O)CCC(=O)OC1(C)C(=O)C=C2C=C(c3ccc(C#N)cc3)OC=C2C1=O (centres undefined) | – | · | · | · | ·
CCOC(=O)N1CCN([N+]([O-])=NOc2cc(O/N=[N+](\[O-])N(CC)CC)c([N+](=O)[O-])cc2[N+](=O)[O-])CC1 | – | 13µM | – | · | ·
O=C1C2C3C=CC(C3)C2C(=O)N1CNc1ccc(O)cc1 (centres undefined) | -54 | · | · | · | –
CC1=C(C#N)C(=O)NC(=O)/C1=C\c1ccc(-c2cc(C)c(C)cc2[N+](=O)[O-])o1 | – | 14µM | – | ? | –

Source: PubChem (National Center for Advancing Translational Sciences (NCATS))
